Results on 27 compounds are retold here after PubChem BioAssay (NCATS).

The target of assay [1] is T1, Tyrosine-protein phosphatase non-receptor type substrate 1 (Homo sapiens) + Leukocyte surface antigen CD47 (Homo sapiens) (UniProt P78324+Q08722). The assay is described as follows: CD47-SIRPalpha protein protein interaction - LANCE assay qHTS validation (AID 1347057; active = well fitted curve in the direction sought with a large enough effect in the signal ratio, with a control signal flat, not every such curve was filed as active; the % refers to the signal ratio; note: series mostly up to about 38 µM). The gist of the method: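 First, His-tagged CD47 and Eu-labelled anti-His antibody met the compound for 30 min; next, site-specifically biotinylated SIRPalpha was added for 30 min; finally streptavidin-APC was added before reading the TR-FRET ratio.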
T1 sequence (P78324 whole entry, looked up): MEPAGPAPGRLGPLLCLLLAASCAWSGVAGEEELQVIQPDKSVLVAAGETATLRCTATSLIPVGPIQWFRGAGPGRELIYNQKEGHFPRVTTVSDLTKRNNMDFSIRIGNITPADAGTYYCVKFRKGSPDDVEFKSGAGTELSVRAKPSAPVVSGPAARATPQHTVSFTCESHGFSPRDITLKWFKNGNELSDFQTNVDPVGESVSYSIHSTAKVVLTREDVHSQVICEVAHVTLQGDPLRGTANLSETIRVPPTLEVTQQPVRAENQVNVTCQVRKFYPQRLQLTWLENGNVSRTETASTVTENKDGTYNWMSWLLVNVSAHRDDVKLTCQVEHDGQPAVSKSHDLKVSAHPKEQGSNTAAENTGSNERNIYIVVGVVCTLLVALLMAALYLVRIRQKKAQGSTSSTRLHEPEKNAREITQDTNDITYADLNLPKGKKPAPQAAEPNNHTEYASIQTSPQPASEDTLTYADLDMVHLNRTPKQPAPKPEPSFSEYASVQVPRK
T1 sequence (Q08722 whole entry, looked up): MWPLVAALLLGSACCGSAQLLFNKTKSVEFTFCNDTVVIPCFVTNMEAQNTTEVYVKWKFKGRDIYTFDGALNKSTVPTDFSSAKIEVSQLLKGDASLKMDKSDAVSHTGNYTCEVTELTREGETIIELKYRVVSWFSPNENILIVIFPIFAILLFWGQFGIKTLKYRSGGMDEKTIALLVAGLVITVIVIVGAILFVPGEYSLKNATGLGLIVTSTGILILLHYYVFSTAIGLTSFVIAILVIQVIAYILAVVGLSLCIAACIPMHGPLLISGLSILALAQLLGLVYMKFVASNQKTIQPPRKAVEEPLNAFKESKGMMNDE

The target of assay [2] is T1, Tyrosine-protein phosphatase non-receptor type substrate 1 (Homo sapiens) + Leukocyte surface antigen CD47 (Homo sapiens). The assay is described as follows: CD47-SIRPalpha protein protein interaction - HTRF assay qHTS validation (AID 1347058; active = well fitted curve in the direction sought with a large enough effect in the signal ratio, not every such curve was filed as active; the % refers to the signal ratio;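 note: recombinant soluble extracellular CD47 with His tag and biotinylated SIRPalpha domains; series mostly up to about 38 µM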). An outline of the steps: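 TR-FRET read (Ch1/Ch2 ratio) of soluble extracellular CD47 and Avi-biotinylated SIRPalpha domains in PBS pH 7.4 with 0.05% IGEPAL; 7-point compound titration. Sequential 30 min room-temperature steps; non-biotinylated SIRPalpha as control inhibitor.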
(In general: TR-FRET usually uses a lanthanide donor and a delayed reading to cut background.)

For assay [3] the target is unchanged. The assay is described as follows: CD47-SIRPalpha protein protein interaction - Alpha assay qHTS validation (AID 1347059).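 Note: bead proximity luminescence from CD47 binding SIRPalpha after compound preincubation with SIRPalpha.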 Note: potency is the fitted concentration of half-maximal effect. The gist of the method: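 Binding is measured by AlphaScreen proximity: Ni-NTA acceptor beads capture His-CD47, streptavidin donor beads capture biotin-SIRPalpha. Each of three additions (SIRPalpha with compound, CD47, beads) incubates 30 min at room temperature protected from light.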
In general terms: Quantitative high-throughput screening tests each substance at several concentrations.

In assay [4] the target is Parathyroid hormone/parathyroid hormone-related peptide receptor (Homo sapiens) (UniProt Q03431). The assay is described as follows: qHTS for PTHR1 Agonists: Optimization Screen against the NCGC LOPAC library (AID 1347079).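 Note: GloSensor cAMP luminescence in HEK-293 GP2 cells expressing human PTHR1 with IBMX.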 An outline of the steps:
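Compounds were tested across a qHTS titration. PTHR1-expressing GP2 cells report cAMP rises via GloSensor luminescence after 1 hr compound exposure at 37C with IBMX present.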

Assay [5] in a line: qHTS for Inhibitors of the Functional Ribonucleoprotein Complex (vRNP) of Lassa (LASV) Arenavirus: LASV Primary Screen - GLuc reporter signal (AID 1347082; calls by dose curve; tested in HEK293 reporter line; note: series mostly up to about 57 µM; nearly all actives have a fitted effect of over 60% in size).
Assay [6] is described as follows: qHTS for Inhibitors of the Functional Ribonucleoprotein Complex (vRNP) of Lassa (LASV) Arenavirus: Viability assay - alamar blue signal for LASV Primary Screen (AID 1347083; calls by dose curve; tested in HEK293 reporter line; note: series mostly up to about 57 µM; nearly all actives have a fitted effect of over 80% in size).
Assay [7] can be described thus: qHTS for Inhibitors of the Functional Ribonucleoprotein Complex (vRNP) of Lymphocytic Choriomeningitis Arenaviruses (LCMV): Viability assay - alamar blue signal for LCMV Primary Screen (AID 1347085; calls by dose curve; tested in HEK293 reporter line; note: series mostly up to about 57 µM; nearly all actives have a fitted effect of over 80% in size).
For assay [8], the target named is Nucleoprotein (Lymphocytic choriomeningitis virus (strain Armstrong)) (UniProt P09992). The assay is described as follows: qHTS for Inhibitors of the Functional Ribonucleoprotein Complex (vRNP) of Lymphocytic Choriomeningitis Arenaviruses (LCMV): LCMV Primary Screen - GLuc reporter signal (AID 1347086; calls by dose curve; note: series mostly up to about 57 µM; nearly all actives have a fitted effect of over 70% in size).
Nucleoprotein (Lymphocytic choriomeningitis virus (strain Armstrong)), sequence (P09992 whole entry, looked up): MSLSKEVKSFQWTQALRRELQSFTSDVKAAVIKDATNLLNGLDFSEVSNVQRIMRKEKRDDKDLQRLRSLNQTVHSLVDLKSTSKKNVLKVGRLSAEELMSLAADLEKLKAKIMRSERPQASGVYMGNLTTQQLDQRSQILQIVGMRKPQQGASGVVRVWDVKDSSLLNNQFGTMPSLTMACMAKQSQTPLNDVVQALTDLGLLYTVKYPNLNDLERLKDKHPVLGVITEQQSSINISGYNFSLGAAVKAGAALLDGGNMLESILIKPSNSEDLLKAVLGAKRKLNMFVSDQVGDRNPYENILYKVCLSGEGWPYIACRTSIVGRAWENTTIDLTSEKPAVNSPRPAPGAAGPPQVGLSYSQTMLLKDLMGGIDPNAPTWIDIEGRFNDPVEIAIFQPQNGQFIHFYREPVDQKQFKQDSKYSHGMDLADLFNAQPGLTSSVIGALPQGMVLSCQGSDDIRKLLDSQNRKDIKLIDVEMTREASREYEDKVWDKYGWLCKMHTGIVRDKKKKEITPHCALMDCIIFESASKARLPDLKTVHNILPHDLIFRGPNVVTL

Records with an inconclusive call do not appear. The source made the active and inactive calls. Unless noted, calls come from the whole dose curve; as a rule, active = well fitted curve in the direction sought with a large enough effect; inconclusive = small, poorly fitted or top-dose-only effect, or another doubt; inactive = no such curve, though single readings can be large; an effect the other way counts as inactive or inconclusive.

Parathyroid hormone/parathyroid hormone-related peptide receptor (Homo sapiens), sequence (Q03431 whole entry, looked up): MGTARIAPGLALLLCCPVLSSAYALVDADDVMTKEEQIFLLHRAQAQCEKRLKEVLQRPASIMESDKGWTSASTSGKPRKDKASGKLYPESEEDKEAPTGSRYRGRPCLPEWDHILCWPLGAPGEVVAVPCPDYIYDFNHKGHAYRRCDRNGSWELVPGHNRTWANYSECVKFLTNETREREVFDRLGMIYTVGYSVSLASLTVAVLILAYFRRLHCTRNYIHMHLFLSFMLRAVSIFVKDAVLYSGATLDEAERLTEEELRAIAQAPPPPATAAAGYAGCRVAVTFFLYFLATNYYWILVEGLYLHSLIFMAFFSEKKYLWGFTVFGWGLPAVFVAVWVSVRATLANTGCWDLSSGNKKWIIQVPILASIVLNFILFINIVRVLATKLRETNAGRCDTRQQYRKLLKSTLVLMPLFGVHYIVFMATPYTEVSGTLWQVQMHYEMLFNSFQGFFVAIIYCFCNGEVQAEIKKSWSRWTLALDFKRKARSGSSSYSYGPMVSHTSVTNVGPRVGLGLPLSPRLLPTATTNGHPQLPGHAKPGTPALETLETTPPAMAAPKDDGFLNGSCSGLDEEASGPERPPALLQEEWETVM

As to `NC(=O)CN1CC(O)CC1=O` (stereo unspecified), the result in assay [1], in assay [2] and in assay [4] was inactive. Besides, the Potency result in assay [3], in assay [5], in assay [6], in assay [7] and in assay [8] was “inactive” in each case.
`CS(=N)(=O)CC[C@H](N)C(=O)O` (stereo partly specified): the outcome in assay [1] and in assay [4] was inactive. In addition, the Potency result in assay [3], in assay [5], in assay [6], in assay [7] and in assay [8] was “inactive” each time.
As to `NCCc1c[nH]c2ccccc12`, the result in assay [1] and in assay [4] was inactive. Moreover, the Potency result in assay [3], in assay [5], in assay [6], in assay [7] and in assay [8] was “inactive” in each case.
For the compound `CC(C)NC(C)Cc1ccc(I)cc1` (stereo unspecified), the outcome in assay [1] and in assay [4] was inactive. Also, the Potency entry in assay [3], in assay [5], in assay [6], in assay [7] and in assay [8] was “inactive” throughout.
As to `C/C=C(/C)C(=O)O[C@H]1C(C)=C2[C@H]([C@@H]1OC(=O)CCCCCCC)[C@@](C)(OC(C)=O)C[C@H](OC(=O)CCC)[C@@]1(O)[C@H]2OC(=O)[C@@]1(C)O`, the result in assay [1], in assay [2] and in assay [4] was inactive. Moreover, the Potency result in assay [3] is “inactive”.
`NC(=NCCC[C@H](N)C(=O)O)N[N+](=O)[O-]`: the result in assay [1] and in assay [4] was inactive. In addition, the Potency entry in assay [3], in assay [5], in assay [6], in assay [7] and in assay [8] was “inactive” each time.
As to `CN[C@@H]1C[C@@H](c2ccc(Cl)c(Cl)c2)c2ccccc21`, the result in assay [1] and in assay [4] was inactive. Besides, in assay [3], the Potency entry is “inactive”.
`O=C1CCCN1CC#CCN1CCCC1`: the outcome in assay [1] and in assay [4] was inactive. For the same compound, the Potency result in assay [3], in assay [5], in assay [6], in assay [7] and in assay [8] was “inactive” in each case.
As for `Cc1nccc2c1[nH]c1ccccc12`, the result in assay [1] and in assay [4] was inactive. The Potency entry in assay [3], in assay [5], in assay [6], in assay [7] and in assay [8] was “inactive” throughout.
With `NC(N)=NOCCC(N)C(=O)O` (stereo unspecified), the result in assay [1], in assay [2] and in assay [4] was inactive. Besides, the Potency entry in assay [3], in assay [5], in assay [6], in assay [7] and in assay [8] was “inactive” in each case.
Take `C[C@]12CCC3C(CC[C@H]4C[C@H](O)CC[C@]34C)C1CC[C@@H]2C(=O)CO` (stereo partly specified): the result in assay [1] and in assay [4] was inactive. Further, the Potency entry in assay [3], in assay [5], in assay [6], in assay [7] and in assay [8] was “inactive” in each case.
As to `CN1C2CCC1CC(OC(=O)c1cc(Cl)cc(Cl)c1)C2` (stereo unspecified), the result in assay [1], in assay [2] and in assay [4] was inactive. The Potency result in assay [3], in assay [5], in assay [6], in assay [7] and in assay [8] was “inactive” throughout.
For `CCCCc1ccc(C(=O)O)nc1`, the result in assay [1] and in assay [4] was inactive. In assay [3], the Potency is 16.5 µM (active). The Potency entry in assay [5], in assay [6], in assay [7] and in assay [8] was “inactive” throughout.
On to `CNCCc1c[nH]c2ccc(O)cc12`, for which the result in assay [1] and in assay [4] was inactive. The Potency result in assay [3], in assay [5], in assay [6], in assay [7] and in assay [8] was “inactive” each time.
As to `C[C@@H]1O[C@H](C[N+](C)(C)C)C[C@H]1O`, the outcome in assay [1], in assay [2] and in assay [4] was inactive. Besides, the Potency entry in assay [3], in assay [5], in assay [6], in assay [7] and in assay [8] was “inactive” each time.
Consider `O=C(O)[C@@H]1CCN1`, for which the result in assay [1] and in assay [4] was inactive. In addition, the Potency result in assay [3], in assay [5], in assay [6], in assay [7] and in assay [8] was “inactive” in each case.
For the compound `O=C(O)Cc1cnc[nH]1`, the outcome in assay [1] and in assay [4] was inactive. In addition, the Potency entry in assay [3], in assay [5], in assay [6], in assay [7] and in assay [8] was “inactive” throughout.
As for `CCCN1CCO[C@@H]2c3cc(O)ccc3OC[C@H]21`, the result in assay [1] and in assay [4] was inactive. The Potency entry in assay [3], in assay [5], in assay [6], in assay [7] and in assay [8] was “inactive” each time.
Consider `C[C@@H](N)Cc1cnc[nH]1`, for which the outcome in assay [1] and in assay [4] was inactive. Besides, the Potency result in assay [3], in assay [5], in assay [6], in assay [7] and in assay [8] was “inactive” each time.
Regarding `S=C(NC1CCCCC1)N1CCC(c2cnc[nH]2)CC1`, the outcome in assay [1] and in assay [4] was inactive. For the same compound, the Potency result in assay [3], in assay [5], in assay [6], in assay [7] and in assay [8] was “inactive” throughout.
`NCc1cc(=O)[nH]o1`: the outcome in assay [1] and in assay [4] was inactive. Also, the Potency entry in assay [3], in assay [5], in assay [6], in assay [7] and in assay [8] was “inactive” in each case.
With `NC1CCc2cc(O)c(O)cc2C1` (stereo unspecified), the result in assay [1] and in assay [4] was inactive. Besides, the Potency entry in assay [3], in assay [5], in assay [6], in assay [7] and in assay [8] was “inactive” throughout.
With `NC(CP(=O)(O)O)C(=O)O` (stereo unspecified), the outcome in assay [1] and in assay [4] was inactive. Moreover, the Potency entry in assay [3], in assay [5], in assay [6], in assay [7] and in assay [8] was “inactive” each time.
On to `CCCN1CCC[C@H](c2cccc(O)c2)C1`, for which the result in assay [1] and in assay [4] was inactive. Besides, the Potency result in assay [3], in assay [5], in assay [6], in assay [7] and in assay [8] was “inactive” in each case.
As to `NC(CCP(=O)(O)O)C(=O)O` (stereo unspecified), the result in assay [1] and in assay [4] was inactive. In addition, the Potency entry in assay [3], in assay [5], in assay [6], in assay [7] and in assay [8] was “inactive” each time.
Regarding `O=C(O)CC[N+](=O)[O-]`, the result in assay [1] and in assay [4] was inactive. The Potency result in assay [3], in assay [5], in assay [6], in assay [7] and in assay [8] was “inactive” each time.
For `COc1cc(C(O)CN)ccc1O` (stereo unspecified), the result in assay [1] and in assay [4] was inactive. Also, the Potency entry in assay [3], in assay [5], in assay [6], in assay [7] and in assay [8] was “inactive” in each case.
